Compounds without any hit were thinned out: in the full panel of roughly 83,000, 20% have a hit.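 Plates (96-well) were seeded with cells, treated with compound at one concentration, and incubated for 48 hours before percent growth was determined.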 Unmarked numbers belong to inactive results. Calls of active or inactive are those of the source. How the source made its calls: active means growth percent below 10; inactive means the rest.
How the values were obtained:
Assay in all cases: NCI-60 one-dose screen, 48 h (100 = growth as untreated, 0 = no growth, -100 = all killed)
[1] = tested on: SK-MEL-2 melanoma; conditions: 10 µM unless noted
[2] = tested on: SN12C renal; conditions: 10 µM unless noted
[3] = tested on: UO-31 renal; conditions: 10 µM unless noted
[4] = tested on: TK-10 renal; conditions: 10 µM unless noted
[5] = tested on: ACHN renal; conditions: 10 µM unless noted
[6] = tested on: CAKI-1 renal; conditions: 10 µM unless noted
[7] = tested on: A498 renal; conditions: 10 µM unless noted
[8] = tested on: CCRF-CEM leukemia; conditions: 10 µM unless noted
[9] = tested on: MOLT-4 leukemia; conditions: 10 µM unless noted
[10] = tested on: SR leukemia; conditions: 10 µM unless noted
[11] = tested on: RPMI-8226 leukemia; conditions: 10 µM
[12] = tested on: OVCAR-8 ovarian; conditions: 10 µM unless noted
[13] = tested on: OVCAR-5 ovarian; conditions: 10 µM unless noted
[14] = tested on: OVCAR-4 ovarian; conditions: 10 µM unless noted
[15] = tested on: SK-OV-3 ovarian; conditions: 10 µM
[16] = tested on: IGROV1 ovarian; conditions: 10 µM unless noted
[17] = tested on: OVCAR-3 ovarian; conditions: 10 µM unless noted
[18] = tested on: HS 578T breast; conditions: 10 µM unless noted
[19] = tested on: NCI/ADR-RES ovarian; conditions: 10 µM unless noted

Structure (SMILES)	growth [1]	growth [2]	growth [3]	growth [4]	growth [5]	growth [6]	growth [7]	growth [8]	growth [9]	growth [10]	growth [11]	growth [12]	growth [13]	growth [14]	growth [15]	growth [16]	growth [17]	growth [18]	growth [19]
COc1nc2c(cc1S(=O)(=O)c1ccccc1)CCc1c-2cnn1-c1ccccc1Cl	92.2%	59%	40.2%	42.2%	62.5%	49.9%	-1.8% (active)	60.8%	42.9%	37.9%	56.8%	59.8%	70.6%	67.8%	85.7%	77.1%	70.8%	68.4%	70.2%
Cc1nn(-c2ccccc2)c2nc3nc4c(c(N)c3c(-c3ccc(Cl)cc3)c12)CCCC4	98.3%	96.3%	84.4%	112%	81.8%	90.5%	97.2%	92.5%	97%	-15.3% (active)	93%	92.6%	96.3%	109%	101%	104%	114%	105%	106%
O=S(=O)(OCCO)c1ccccc1	102%	96.2%	90.4%	100%	104%	88.2%	110%	61.8%	108%	100%	103%	90.6%	92%	109%	109%	113%	112%	108%	102%
Cc1nn(-c2ccccc2)c2nc3nc4c(c(N)c3c(-c3ccc(Cl)cc3)c12)CCC4	96.8%	105%	75.2%	105%	51.1%	93.1%	92.4%	21.7%	90.4%	-25.9% (active)	82.3%	83%	93.2%	101%	98.6%	84.5%	111%	99.5%	95.2%
COc1ccc(/C=C2\CN(Cc3cn(CCCNc4ccnc5cc(Cl)ccc45)nn3)C/C(=C\c3ccc(OC)cc3)C2=O)cc1	90.4%	67%	54.7%	94.9%	79.6%	92.6%	52.9%	1.02% (active)	32.2%	-6.55% (active)	18%	1.09% (active)	120%	55.1%	70.7%	65%	68.7%	81.5%	50.7%
COc1nc2c(cc1S(=O)(=O)c1ccccc1)CCc1c-2cnn1-c1ccccc1	83.4%	77.9%	-65.3% (active)	67.9%	71.1%	58.2%	54.6%	68.6%	54.5%	45.4%	62.6%	76.4%	81.1%	76.7%	87.2%	79.6%	88.9%	85.2%	80.8%
CCCCC(=O)N/N=C/c1cc(I)cc(I)c1O	64.3%	56.3%	34.9%	49.3%	23.6%	21.6%	70.4%	14.9%	28.2%	16.8%	53%	36.6%	59.6%	34.1%	58.6%	35.8%	18.7%	76.6%	23.9%
COc1ccc(/C=C2\CN(Cc3cn(CCCNc4ccnc5cc(Cl)ccc45)nn3)C/C(=C\c3ccc(OC)c(OC)c3)C2=O)cc1OC	27.7%	-38% (active)	33.2%	14.3%	-38% (active)	31%	23.5%	-15.2% (active)	-13% (active)	-11.8% (active)	-35.5% (active)	6.8% (active)	2.05% (active)	21.3%	36.5%	31.7%	12.7%	34%	94.4%
Cc1nc2cc(Nc3nc(N4CCOCC4)nc(N4CCN(C)CC4)n3)ccc2n1Cc1ccccc1	106%	101%	81.7%	106%	96.6%	93.3%	92.4%	96.2%	91.8%	93%	102%	98.3%	96.7%	100%	103%	103%	115%	108%	110%
O=C1c2ccccc2-c2nnc(-c3ccc(Br)cc3)cc21	-0.262% (active)	27.9%	46.9%	119%	34.8%	60.3%	97%	20.7%	4.61% (active)	11.6%	27.4%	77.7%	110%	10.1%	91.6%	40.4%	-23% (active)	48.2%	9.3% (active)
O=C(Nc1nc2ccccc2[nH]1)C(=O)Nc1nc2ccccc2[nH]1	98.8%	94.5%	69.6%	132%	93.4%	91.5%	99.1%	94.7%	103%	89.6%	90.8%	102%	88.6%	96.3%	108%	81.9%	101%	105%	98.7%
COc1cc(/C=C2\C(=O)N(c3c(Cl)cccc3Cl)c3ccccc32)cc(OC)c1O	36%	50%	31.7%	48.2%	40.5%	7.23% (active)	102%	17.6%	0.985% (active)	3.84% (active)	12.5%	33.1%	89.8%	53.6%	53.7%	6.56% (active)	46%	39.8%	38.7%
C=CC[P+](c1ccccc1)(c1ccccc1)c1ccccc1	24.6%	69.7%	99.7%	78.7%	91.2%	90.9%	81.5%	59.7%	62.5%	35.7%	6.29% (active)	45.8%	77%	46%	70.8%	73.2%	32%	79.4%	112%
COc1ccc(OC)c2ncccc12	87.5%	101%	64.4%	108%	94.7%	95.7%	101%	92.4%	93.1%	99%	94.9%	103%	107%	102%	96.7%	106%	110%	107%	100%
CCCCC(CCCC)(S(=O)(=O)CC)S(=O)(=O)CC	108%	102%	84.6%	99.2%	105%	93.6%	88.7%	91.5%	93.6%	92.3%	90.8%	102%	103%	110%	105%	104%	105%	104%	102%
CCCN(CCC)c1ccc(/C=C/c2ccc3cc(OCC)ccc3n2)cc1	88.2%	90.7%	71.8%	116%	92.4%	85.1%	64.6%	63.4%	53%	-8.74% (active)	35.6%	94.6%	110%	80.8%	104%	99.6%	132%	66.5%	93.1%
Cc1nc2cc(Nc3nc(Nc4ccc(F)cc4)nc(N4CCCC4)n3)ccc2n1Cc1ccccc1	-58% (active)	-62.9% (active)	-68.7% (active)	-55.8% (active)	11.5%	-14.4% (active)	-19.3% (active)	-30.4% (active)	-30.7% (active)	-27.9% (active)	-47.4% (active)	-35.2% (active)	-54.8% (active)	4.79% (active)	-2.81% (active)	-6.78% (active)	-84% (active)	30.6%	-28% (active)
